In PubChem BioAssay AID2016 (NMMLSC, 2009):
The campaign covered roughly 330,000 compounds. About 1,700 (0.52%) were called active. The list comes from a sample in which actives are over-represented; it also holds similar structures and randomly drawn compounds. Values without a mark were called inactive.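 How the source made its calls: active means GFP response versus DMSO above a set limit, roughly screen mean plus 3 SD (cut at about 180% in these data); inconclusive means fewer than 70 cells counted for a yeast strain; inactive means the rest.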

Assay: TOR pathway GLN3 branch reporter MEP2-GFP changes – S. cerevisiae, multiplex flow cytometry, MLPCN library, primary screen (AID 2016);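 further: median GFP fluorescence of the barcode-gated MEP2-GFP cells per well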
Conditions: S. cerevisiae MEP2-GFP strain, 3 h, at 10 µM, stronger effect = higher value, 100% = DMSO control level

SMILES | GFP response vs DMSO
Nc1nc(Sc2ncccc2[N+](=O)[O-])n[nH]1 | 96.3%
CCOC(=O)c1cnc(SCC(=O)NCc2ccco2)nc1N | 222% (active)
CC1(C)Cc2c(sc3nc(SCC(=O)NCc4ccccc4)n(-c4ccccc4)c(=O)c23)CS1 | 107%
CCC1(C)Cc2c(sc3[nH]c(=S)n(Cc4ccccc4)c(=O)c23)CO1 (stereo not drawn) | 234% [may fluoresce violet] (active)
Cc1noc(C)c1NC(=O)Nc1ccc2c(c1)C(=O)N([C@H](C)CO)C[C@H](C)[C@@H](CN(C)C(=O)Nc1ccc(C(F)(F)F)cc1)O2 | 103%
O=C(NCc1ccco1)/C(=C/c1ccco1)NC(=O)c1ccccc1 | 206% [may fluoresce violet] (active)
O=C(Cc1ccccc1)NNS(=O)(=O)c1ccc([N+](=O)[O-])cc1 | 94.8%
CC1CC(C)CN(CCCNC(=O)c2csc3c2CCCCC3)C1 (stereo not drawn) | 103%
COc1ccccc1OCCCC(=O)Nc1ccc2c(c1)OCCO2 | 92.3%
COc1ccc2[nH]c(=O)c(C3c4cc(OC)c(OC)cc4CCN3C(=O)c3ccco3)cc2c1 (stereo not drawn) | 105%
COc1ccc(CNC(=O)CCN2C(=O)c3ccccc3C2=O)cc1 | 96.1%
COc1ccc(C(=O)NCCSc2ccccc2C)cc1 | 99.7%
COCCN1C(=O)N[C@@H](c2ccccc2)C(C(=O)OC)=C1C | 91.3%
Cc1cc(C)cc(N(CC(=O)NC2CCCC2)C(=O)CCC(=O)Nc2nccs2)c1 | 107%
COc1ccc(S(=O)(=O)NCC(c2ccco2)N2CCOCC2)cc1 (stereo not drawn) | 97.3%
O=C(CC(n1cncn1)C(Cl)(Cl)Cl)c1ccc([N+](=O)[O-])cc1 (stereo not drawn) | 91.9%
COc1ccc(CN2CCn3ncc(C(=O)Nc4ccc(Cl)cc4Cl)c3C2=O)cc1 | 107%
C#CCCOC(=O)N1C2=NC(C(=O)OC)=C(C(=O)OC)[C@@H]3N(C)c4ccc(OC)cc4[C@]23C[C@H]1C(=O)OC | 89.3%
O=C(NCc1ccco1)C1CCCN(S(=O)(=O)c2cccc3nonc23)C1 (stereo not drawn) | 97.8%
Cc1cc(OCC(=O)Nc2c(C)n(C)n(-c3ccccc3)c2=O)ccc1[N+](=O)[O-] | 112%
O=C(COc1cc2oc(=O)c3c(c2cc1Cl)CCC3)NCCCN1CCOCC1 | 113%
COC(=O)c1ccc(-c2noc(CN(Cc3ccccn3)CC3CCCO3)n2)cc1 (stereo not drawn) | 102%

SMILES | GFP response vs DMSO
COCCOC(=O)C1=C(C)NC(=O)NC1c1cc2c(cc1Br)OCO2 (stereo not drawn) | 95.2%
Oc1ccc(C2Nc3cccc4cccc(c34)N2)cc1 | 184% (active)
CCOc1ccc2nc(N(CCCN(C)C)C(=O)c3ccc(C(=O)c4ccccc4)cc3)sc2c1 | 104%
Cc1ccc(C2Nc3cccc4cccc(c34)N2)cc1 | 110%
CCc1ccc(S(=O)(=O)N/N=C\c2ccc([N+](=O)[O-])o2)cc1 | 105%
CCCCCn1c(=O)[nH]c2cc(C(=O)NCCCN3CCCCC3C)ccc2c1=O (stereo not drawn) | 127%
CC1CC(=S)Nc2ccccc2N1Cc1ccccc1 (stereo not drawn) | 98.4%
CCCCN1C(=O)c2ccc(C(=O)Nc3ccc(S(=O)(=O)N(C)C)cc3)cc2C1=O | 87.8%
CC(C)(C)c1ccccc1NC(=O)CN1C(=O)NC2(CCCC2)C1=O | 105%
CCOC(=O)N1CCN(C(=O)COc2ccc(Cl)cc2C)CC1 | 184% [may fluoresce violet] (active)
O=C(NNS(=O)(=O)Cc1ccccc1)c1ccc([N+](=O)[O-])cc1 | 796% [may fluoresce violet] (active)
CCCC(=O)N(CCc1ccccc1)Cc1nc2ccccc2c(=O)[nH]1 | 85.6%
O=C1c2ccccc2NC(c2ccc(-c3cccc(Cl)c3)o2)N1O (stereo not drawn) | 103%
COc1ccc(OCc2ccc(-c3nc4ccccc4c(=O)n3N)o2)cc1 | 249% [may fluoresce violet] (active)
COCC(C)OC(=O)c1c(N)n(CCCN2CCOCC2)c2nc3ccccc3nc12 (stereo not drawn) | 210% [may fluoresce violet] (active)
CCOC(=O)N1CCN(C(=O)COc2ccc(Br)cc2)CC1 | 104%
CC[n+]1cc(C)ccc1/C=C/c1ccc(N(C)C)cc1 | 180% (active)
Nc1c(-c2ccccc2)nnn1Cc1ccccc1 | 96.3%
CCOc1ncccc1C(=O)OCC(=O)NC1CC1 | 100%
Cc1ccc(Cl)c(OCC(=O)NN2CCN(C)CC2)c1 | 103%
Fc1ccc(/C=N/Nc2nc(-c3cccnc3)nc3ccccc23)cc1 | 195% (active)
O=C(O)c1cc(S(=O)(=O)NC2CCCc3ccccc32)ccc1O (stereo not drawn) | 232% [may fluoresce violet] (active)

SMILES | GFP response vs DMSO
O=C1C2N=NN(CC(=O)N3N=C(c4cccc5ccccc45)CC3c3ccccc3)C2C(=O)N1c1ccccc1 (stereo not drawn) | 299% [may fluoresce violet] (active)
COc1ccc(-c2nc3ccccc3c(=O)n2CCc2ccc(O)cc2)cc1 | 103%
O=C(Cn1ncc(N2CCCC2)c(Br)c1=O)c1ccc(Cl)cc1 | 98.2%
N#CC(C#N)=CN=c1ccn(Cc2ccc(Cl)cc2Cl)cc1 | 107%
CCCCCCCCCCCCCCCC(=O)OC/C=C(C)/C=C/C=C(C)/C=C/C1=C(C)CCCC1(C)C | 107%
COc1ccc(/C=N/Nc2ncnc3sc4c(c23)CCCC4)cc1O | 106%
Cc1ccccc1S(=O)(=O)Cc1ccc(C(=O)NCCN2CCCCC2C)o1 (stereo not drawn) | 460% [may fluoresce violet] (active)
C[N+](C)(C)CCNC(=O)c1cc[n+](Cc2ccccc2)c(/C=N/O)c1 | 104%
COc1ccc(C)cc1NC(=O)CN(C)S(=O)(=O)c1ccc2c(c1)n(C)c(=O)c(=O)n2C | 110%
Cc1c(C#N)c(NC(=O)c2ccccc2)n(Cc2ccccc2)c1C | 93.8%
CCCCC1N2CC3([N+](=O)[O-])CN1CC([N+](=O)[O-])(C2)C3(C)C (stereo not drawn) | 96.3%
Cc1ccc(SCc2cc(=O)[nH]c(N3CCCCC3)n2)cc1 | 96.5%
COCc1cc(=O)n2[nH]c(C)c(-c3ccccc3)c2n1 | 97.4%
COc1ccc(-c2c(C(C)=O)c(C)nc3sc4c(=O)n(-c5ccc(C)cc5)nnc4c23)cc1 | 105%
Cc1onc(-c2ccccc2)c1C(=O)NNC(=S)NC(=O)c1ccc(F)cc1 | 176% [may fluoresce violet] (active)
COC(=O)C[n+]1cccc2ccccc21 | 221% (active)
CCN(CC(=O)NCc1cccs1)C(=O)c1ccc(OC)c(S(=O)(=O)N2CCOCC2)c1 | 96%
COc1ccc(CN2CCCC(N3CCc4ccccc4C3)C2)c(O)c1 (stereo not drawn) | 104%
COc1ccc(CNC(=O)CN2CCC(n3nnc4cc(F)ccc43)CC2)cc1 | 88.8%
Cc1ccc(C)c(OCC(=O)N2CCN(C(=O)c3ccco3)CC2)c1 | 105%
N#CCCN1CCN(S(=O)(=O)c2ccc(S(=O)(=O)NC3CCCCC3)cc2)CC1 | 107%
CCc1ccccc1S(=O)(=O)Cc1ccc(C(=O)NCCc2ccccc2)o1 | 109%

SMILES | GFP response vs DMSO
CC(C)(C)C(=O)Nc1ccc(-c2cn3cccnc3n2)cc1 | 119%
O=C(CSc1nnc(-c2ccncc2)n1-c1ccc(Cl)cc1)Nc1ccc(C(=O)O)cc1 | 101%
O=C(CN1CCN(C/C=C/c2ccccc2)CC1)Nc1ccc(F)cc1F | 100%
CC(C)(C)C1CCC(C(=O)NCC(c2cccs2)N2CCOCC2)CC1 (stereo not drawn) | 99%
O=C(CNC(=O)[C@@H]1Cc2ccccc2CN1)NC1CCCCC1 | 99.4%
CCC1(C)Cc2c(sc3nnn(CC(=O)Nc4ccc(Cl)cc4)c(=O)c23)CO1 (stereo not drawn) | 104%
COc1ccc(S(=O)(=O)N(C)CC(=O)NCCCN2CCOCC2)cc1Cl | 95.1%
O=[N+]([O-])c1ccc(N2CCNCC2)cc1NCc1cccnc1 | 309% [may fluoresce violet] (active)
O=c1c2c(nc3cc(-c4cccc(Cl)c4)[nH]n13)CCCC2 | 98.5%
CCOc1cc(/C=N/NC(=O)OC)ccc1OCCSc1ccc(Cl)cc1 | 94.9%
CCOCCn1c(-c2ccccc2)nc2ccccc21 | 236% [may fluoresce violet] (active)
COc1ccc(CNC(=O)CCn2cccc2)cc1 | 94.3%
CCCCn1c(N)c(N(CC)C(=O)c2ccc(N(C)S(=O)(=O)c3ccc(C)cc3)cc2)c(=O)[nH]c1=O | 98%
Cc1ccc2nnn(Cc3cccc(C(C)(C)C)c3O)c2c1 | 92.5%
CNS(=O)(=O)c1cccc(C(=O)NC2CCCc3ccccc32)c1 (stereo not drawn) | 102%
CC1CCN(S(=O)(=O)c2nnc(NC(=O)COc3ccccc3F)s2)CC1 | 98.5%
O=C(CSc1ncccn1)NCCc1ccccc1 | 96.5%
O=C(c1ccncc1)N1CCN(S(=O)(=O)c2cc(C(F)(F)F)cc(C(F)(F)F)c2)CC1 | 103%
O=C(CC1SC(N2CCOCC2)=NC1=O)Nc1ccccc1F (stereo not drawn) | 91.9%
CCOC(=O)c1sc2nc(C)nc(SCC(N)=O)c2c1C | 105%
CCOc1ccc(NS(=O)(=O)c2ccc(C(=O)NCC(c3ccccc3OC)N3CCCC3)cc2)cc1 (stereo not drawn) | 102%
CCOc1ccc(CN(Cc2ccco2)C(c2cccs2)c2nnnn2C(C)(C)C)cc1 (stereo not drawn) | 98.9%
